Assay results from PubChem BioAssay AID1006 (Sanford-Burnham Center for Chemical Genomics, 2008).
“And” between values parts separate entries of the source, which are not always exact repeats. Identical values can stand only once. The whole screen tested about 200,000 compounds, of which about 3,000 (1.5%) were called active. The sample holds actives, similar compounds and a random draw of the others, so the mix is not that of the screen.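 The calls were made as follows: active = inhibition above about 50% when tested at 10 µM (limit read from the data); inactive = the rest.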

molecular target: Luciferin 4-monooxygenase (Photinus pyralis) (UniProt P08659); experiment: inhibition of purified FLuc reporter enzyme – biochemical, luminescence, ATPLite, artefact control for luciferase-based inhibitor screens, primary screen (AID 1006); conditions: ATPLite firefly luciferase biochemical luminescence, 10 min; at 10 µM; hits give high values
Sequence (P08659 whole entry, looked up): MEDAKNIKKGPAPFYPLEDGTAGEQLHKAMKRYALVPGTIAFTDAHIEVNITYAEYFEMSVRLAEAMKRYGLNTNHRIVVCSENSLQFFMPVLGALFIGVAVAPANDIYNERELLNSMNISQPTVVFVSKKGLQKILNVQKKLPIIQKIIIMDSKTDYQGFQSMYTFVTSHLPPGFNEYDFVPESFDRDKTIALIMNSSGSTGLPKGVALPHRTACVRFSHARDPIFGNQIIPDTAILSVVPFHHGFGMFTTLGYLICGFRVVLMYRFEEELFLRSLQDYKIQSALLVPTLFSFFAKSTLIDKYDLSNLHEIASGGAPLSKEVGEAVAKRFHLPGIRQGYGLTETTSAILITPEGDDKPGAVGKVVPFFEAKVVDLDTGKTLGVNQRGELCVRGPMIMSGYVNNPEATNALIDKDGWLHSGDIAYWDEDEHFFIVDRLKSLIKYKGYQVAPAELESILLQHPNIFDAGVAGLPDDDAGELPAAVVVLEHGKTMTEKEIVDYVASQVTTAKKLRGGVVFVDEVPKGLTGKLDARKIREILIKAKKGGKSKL

Compound	inhibition
COc1ccccc1C(=O)Oc1ccc(N2C(=O)CCC2=O)cc1	-2.3% (inactive)
COc1ccccc1C(=O)Nn1c(-c2cccs2)nc2ccccc2c1=O	-0.5% (inactive)
CC(C)(C)Cc1nnc(NC(=O)c2cc(-c3ccccc3)nc3ccccc23)s1	-4.3% (inactive)
Cc1ccn(-c2cccc(-n3ccc(C)n3)n2)n1	61.1% (active)
CCCn1c(=O)c(-c2ccccc2)c(O)c2ccccc21	0.1% (inactive)
O=C1OC(/C=C/c2ccccc2)=NC/1=C/c1ccco1	53.5% (active)
CCN(CC)S(=O)(=O)c1cc(C(=O)Nc2ccccn2)ccc1C	58% (active)
COc1ccc(C2COC(=O)C2=N)c(NC(=O)c2ccccc2)c1 (centres undefined)	-6.7% (inactive)
COc1cc2c(C(=O)N3CCN(C)CC3)c(CSc3ccccc3)n(C)c2cc1Br	-9.2% (inactive)
CCn1c(/C=N/NC(=O)c2ccc(OC)cc2)nc2ccccc21	8.7% (inactive)
Cn1c(=NC(=O)c2ccco2)sc2cccc(F)c21	59.7% (active)
c1ccc(CN2CCC(N=C3NN=C(c4ccc5c(c4)OCCO5)CS3)CC2)cc1	-2.4% (inactive)
O=C(C1CCCN1S(=O)(=O)c1ccc(Br)cc1)N1CCOCC1 (centres undefined)	0.6% (inactive)
FC(F)(F)c1nc2ccccc2nc1N/N=C/c1ccc(Cl)cc1	8.5% (inactive)
COc1cccc(C(=O)Nc2cccnc2)c1OC	-1.1% (inactive)
CCn1nc(C)cc1C(=O)N1CCCC(C(=O)c2cccc(OC)c2)C1 (centres undefined)	5.6% (inactive)
CC(=O)Nc1ccc(NC(=O)CSc2nnc(COc3ccccc3C)n2CC2CCCO2)cc1 (centres undefined)	-2.3% (inactive)
Fc1cccc(Cc2noc(CN3CCN(c4cnccn4)CC3)n2)c1	-8.2% (inactive)
COc1ccc(/C=C/C(=O)N2CCCC2)cc1OC	5.6% (inactive)
O=[N+]([O-])c1ccc2oc(-c3cccc(O)c3)nc2c1	53.2% (active)
COc1ccc(NC(=O)C2CCCN(S(=O)(=O)c3cccc4cccnc34)C2)cc1 (centres undefined)	-0.5% (inactive)
Cc1ccc(C(=O)N/C(=C/c2cccs2)C(=O)NCC2CCCO2)cc1 (centres undefined)	0.4% (inactive)
CCCCC(NC(=O)c1cccc(Br)c1)C(=O)O (centres undefined)	0.5% (inactive)
O=C(CSc1ccc(/C=N/NC(=O)c2cccc(F)c2)o1)Nc1ccccc1	3.7% (inactive)
O=C(Cc1ccc(Cl)cc1)NCc1nc(-c2ccccc2)no1	-3.2% (inactive)

Compound	inhibition
O=C(Cc1cccs1)Nc1nnc(C2CC2)s1	-1.8% (inactive)
O=C(N/N=C/c1coc2ccccc2c1=O)c1cc2ccccc2o1	-6.6% (inactive)
CN(C)C=NC(=O)c1cccn1-c1ncc(C(F)(F)F)cc1Cl	-1.5% (inactive)
O=C(CCCN1C(=O)/C(=C/c2ccccc2)SC1=S)Nc1ccc(O)cc1	57.6% (active)
c1ccc2[nH]c(-c3nc4ccccc4[nH]3)nc2c1	58.7% (active)
CC1CC(C)CN(S(=O)(=O)c2ccc(C(=O)NN3CCOCC3)cc2)C1 (centres undefined)	0.2% (inactive)
CC(Oc1ccccc1)C(=O)Nc1oc(-c2ccco2)c(-c2ccco2)c1C#N (centres undefined)	-6.2% (inactive)
Cc1occc1C(=O)Nc1nnc(C2CCCCC2)s1	-4% (inactive)
COc1ccc(NC(=O)Nc2ccc3nc(C)c(C)nc3c2)cc1	-4.8% (inactive)
Cc1ccc(S(=O)(=O)N(NC2=NS(=O)(=O)c3ccccc32)C(=O)c2ccccc2)cc1	0.4% (inactive)
CCO[C@H]1OC(C(=O)O)=C[C@@H](C2CCCCC2)[C@@H]1CCCO	-12% (inactive)
O=C(Nc1ccn(Cc2ccccc2)n1)c1n[nH]c([N+](=O)[O-])c1Cl	83% (active)
c1csc(-c2nnc(COc3ccc4c(c3)OCO4)o2)c1	5.4% (inactive)
CCc1ccc(N2CC(O)=C(c3nc4ccccc4c(=O)[nH]3)C2=N)cc1	1.7% (inactive)
Cc1cc(C(=O)N/N=C/c2ccccc2[N+](=O)[O-])c(C)o1	32.2% (inactive)
Cc1ccnc(Nc2nc3ccccc3s2)n1	34.9% (inactive)
COc1cccc(/C(C)=N/Nc2ncc(Cl)cc2Cl)c1	4.4% (inactive)
Cc1nc(N2CCOCC2)sc1C(=O)NN	0.3% (inactive)
COc1ccccc1N1CCN(CC(=O)NCCc2ccc(S(N)(=O)=O)cc2)CC1	-3% (inactive)
N/C(=N\OC(=O)N1c2ccccc2Sc2ccccc21)c1ccc(Br)cc1	-3.4% (inactive)
Cc1ccc(NC(=O)CNCc2ccccn2)cc1S(=O)(=O)N(C)C	-1.9% (inactive)
CCOc1ccc(S(=O)(=O)N/N=C(\C)c2ccc(Cl)c(Cl)c2Cl)cc1	1.5% (inactive)
c1ccc(-n2ncc3c(N4CCCC4)ncnc32)cc1	73.9% (active)
Cc1noc(C)c1/C=N/Nc1ccc2ccccc2n1	13.4% (inactive)
CCS(=O)(=O)C1=NSC2=NC(=O)/C(=C\c3cc(C)n(-c4cccc(OC)c4)c3C)C(=N)N21	12.2% (inactive)

Compound	inhibition
CCOC(=O)CCCNC(=O)COC(=O)/C=C/c1ccc2c(c1)OCO2	-1.4% (inactive)
CC(C)(C)C1C/C(=C/c2ccco2)C(=O)/C(=C/c2ccco2)C1 (centres undefined)	-5.4% (inactive)
COc1ccc(OCc2cccc(C(=O)N3CCCC3)c2)cc1	52.1% (active)
CSc1ccccc1-c1nnc(-c2ccc(Cl)cc2)o1	53.8% (active)
Cc1ccc(S(=O)(=O)Nc2nc(N)n(-c3ccccc3)n2)cc1	-5.1% (inactive)
Cc1cccc(N=C2NN=C(c3c[nH]c4ccccc34)CS2)c1	-4.7% (inactive)
COc1cc(C(=S)NC2CCCCC2)ccc1O	-2.8% (inactive)
CC1CN/C(=C\C(=O)c2ccc(Br)cc2)C(=O)N1 (centres undefined)	52.4% (active)
COc1ccc(C(=O)Nc2nncs2)c(OC)c1	40% (inactive)
CC(=O)Nc1cccc(-c2nc3ccccc3s2)c1C	52% (active)
O=C(C1=C[C@H](c2coc3ccccc3c2=O)C[C@H](OCc2ccc(CO)cc2)O1)N1CCN(Cc2ccccc2)CC1	-6.2% (inactive)
NC(=NC(=O)c1ccccc1)N1CCOCC1	0.1% (inactive)
CNC(=O)COC(=O)c1cc(-c2ccc(OC)cc2)nc2ccccc12	54.2% (active)
COCCn1c(Cc2cccn2C)nnc1SCC(=O)Nc1nccs1	-5.3% (inactive)
OCCNc1nc2ccccc2[nH]1	-5.9% (inactive)
Nc1ccc(-c2nnc(-c3ccc(-c4ccccc4)cc3)o2)cc1	3.7% (inactive)
CC/C(Cc1ccccc1)=N/NC(=O)CCn1nnc2ccccc21	-3.6% (inactive)
Cc1c(NC(=O)CCC2CCCCC2)cc(C(=O)N2CCOCC2)cc1[N+](=O)[O-]	-6.5% (inactive)
Cc1ccc(N(C(=O)c2sc(C)nc2C)C(C(=O)NC(C)(C)C)c2ccncc2)cc1 (centres undefined)	-4.2% (inactive)
O=C(Nc1ccnc(-c2ccncc2)n1)c1cccs1	-0.6% (inactive)
Cc1ccc(NC(=O)Nc2ccc3oc(C)nc3c2)cc1	70.8% (active)
COc1ccccc1CN(C)C(=O)C1(c2ccc(Cl)cc2)CC1	-4.2% (inactive)
Cc1cc(Br)ccc1SCC(=O)OCC(=O)NCc1ccc2c(c1)OCO2	-0.9% (inactive)
COc1ccc(/C=C2\CCc3ccccc3C2=O)c(OC)c1OC	1.1% (inactive)
Cc1ccc(N2C(=O)C(CC(=O)Nc3cccc(F)c3)N(CCc3ccncc3)C2=O)cc1 (centres undefined)	-0.5% (inactive)

Compound	inhibition
Cc1cccc(-c2noc(-c3ccc(F)cc3)n2)c1	59.9% (active)
COc1ccc(-c2noc(-c3cccc(OC)c3OC)n2)cc1OC	48.7% (inactive)
COc1ccc(NS(=O)(=O)c2cc(NC(=O)/C=C/c3cc(OC)c(OC)c(OC)c3)ccc2N2CCCCC2)cc1	-5% (inactive)
O=C(OC1CCOC1=O)c1ccc(-c2nc3ccccc3s2)s1 (centres undefined)	91.4% (active)
Cn1c(N)cc(-c2ccc(F)cc2)c(C#N)c1=O	-3.4% (inactive)
Cc1cccc(NC(=S)N2CCC(O)CC2)c1C	-0.2% (inactive)
c1cc(-c2nn[nH]n2)ccc1CN1CCCCC1	-3.9% (inactive)
CCCOC(=O)c1[nH]c2c(c1C)C(=O)CC(c1cc(OC)c(OC)c(OC)c1)C2 (centres undefined)	-2.3% (inactive)
COc1ccc(/C=C/C(=O)Nc2ccc3c(c2)OCCO3)cc1OC	10.1% (inactive)
CC1CCN(C(=S)c2ccc(-c3ccc(Cl)cc3Cl)o2)CC1	3.9% (inactive)
CC(C)CNC(=O)C(=O)Nc1ccc(N(C)C)cc1	5.5% (inactive)
C=CCn1c(P(C)(=O)O)nc2ccccc21	-7.9% (inactive) and -5.5% (inactive)
COC(=O)C1=C(C)N(C)C(=O)NC1c1ccc([N+](=O)[O-])o1 (centres undefined)	-8% (inactive)
O=C(NNc1cc(Cl)ccc1Cl)c1cccnc1Cl	-7.9% (inactive)
Cc1ccccc1-n1c(C)cc(/C=C2\NC(=O)NC2=O)c1C	83.9% (active)
CC(NC(=S)NC1CCCCC1)C(c1ccccc1)N1CCOCC1 (centres undefined)	-6% (inactive)
Cc1ccc2cc3cc(C(=O)N4CCCCCC4)oc3nc2c1	69.5% (active)
CCOc1ccc(C(CC(=O)O)NC(=O)C23CC4CC(CC(C4)C2)C3)cc1OC (centres undefined)	-3.9% (inactive)
COc1ccc(C(=O)OCC(=O)NC(=O)CCSc2ccccc2)cc1	-0.8% (inactive)
Cc1ccccc1-n1nc(C)c2c1N=C1C(Cl)=CC(Cl)=CN1C2c1ccc(C(=O)O)cc1 (centres undefined)	-0.1% (inactive)
CC(=O)Nc1ccn(Cc2c(F)cccc2Cl)n1	-2.9% (inactive)
COc1cccc(-c2ccc(SCC(=O)N3CCN(c4ccccc4)CC3)nn2)c1	-6.1% (inactive)
CN(C)/N=C/c1cn(-c2ccccc2)nc1-c1cccnc1	5.7% (inactive)
Cc1cccc(N2C(=O)c3cccnc3C2=O)c1	68.5% (active)
